Reference: PubChem BioAssay (Tox21)
Records with an inconclusive call do not appear. Values without a mark were called inactive. The call rests on the fitted dose curve; in most records, active means well fitted cell-killing curve with a large enough effect in the repeat runs; inconclusive means weak or mixed curves, or effect the other way; inactive means flat fitted curve, though single readings scatter.

Assay: qHTS assay to identify small molecule antagonists of the constitutive androstane receptor (CAR) signaling pathway - cell viability counter screen (AID 1224837); further: nearly all actives have a fitted effect of over 45% in size
Conditions: HepG2-CYP2B6-hCAR viability, CellTiter-Fluor, 23 h, co-treated with 50 nM CITCO; series mostly up to 92.4 µM; activity change, negative = cytotoxicity: at the top concentration
Outline: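 Fluorescence from CellTiter-Fluor served as the viability signal. Human hepatoma HepG2 cells stably bearing hCAR and CYP2B6-2.2kb received compound plus CITCO (50 nM final) for 23 hr.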
On the % scale 0 is the no-effect control and ±100 the full control effect.

| Compound | activity change, negative = cytotoxicity |
| --- | --- |
| C#CCN1C(=O)COc2cc(F)c(N3C(=O)C4=C(CCCC4)C3=O)cc21 | 0.831% |
| [As]#[In] | -2.08% |
| N#CCBr | 5.37% |
| CCC(C)n1c(=O)[nH]c(C)c(Br)c1=O (stereo not given) | 0.832% |
| CCS(=O)(=O)CCSP(=O)(OC)OC | -11.3% |
| C=C(C)CN(CC)c1c([N+](=O)[O-])cc(C(F)(F)F)cc1[N+](=O)[O-] | 4.8% |
| Fc1cc(Br)ccc1CBr | 3.24% [at 42.5 µM] |
| OCCSCSCCO | 0.855% |
| CCCCOC(=O)[C@@H](C)Oc1ccc(Oc2ccc(C#N)cc2F)cc1 | 1.58% |
| CCC#N | 4.42% |
| CCC(=O)c1ccccc1 | 2.27% |
| CCOC(=O)C1(c2ccccc2)CCN(CCc2ccc(N)cc2)CC1 | -13.3% [at 42.5 µM] |
| CSc1ccc(C(=O)C(C)(C)N2CCOCC2)cc1 | -1.27% |
| N#CCNCC#N | 7.41% |
| CC(=O)CCc1ccc2c(c1)OCO2 | 0.273% |
